# PubChem BioAssay (Tox21)
# Inconclusive results are not listed. A number with no mark means an inactive call. Active and inactive are the calls of the source. The call rests on the fitted dose curve.
# Target: 5-hydroxytryptamine receptor 2A (Homo sapiens) (UniProt P28223)
# Assay: 5-hydroxytryptamine receptor 2A (HTR2A) small molecule agonists, cell-based qHTS assay (AID 1963587); further: nearly all actives have a fitted effect of over 30% in size
# Details: HTR2A-CHO cells, calcium flux fluorescence, agonist mode; series mostly up to 76.8 µM; activation: at the top concentration
# From the text: National Center for Advancing Translational Sciences [NCATS]
# Division of Preclinical Innovation [DPI]
# U.S. Environmental Protection Agency [EPA]
# National Institutes of Environmental Health Sciences [NIEHS]
# National Toxicology Program [NTP]
# U.S. Food and Drug Administration [FDA]
# The HTR2A receptor is a subtype of the 5-HT2 receptor that belongs to the serotonin receptor family and is a G protein-coupled receptor (GPCR). The HTR2A-CHO cell line stably expressing human 5-hydroxytryptamine receptor 2A (HTR2A) can be used for screening agonists of interactions between 5-HT2 and its ligands. The HTR2A-CHO calcium flux assay is a homogeneous fluorescence-based assay for detecting the intracellular calcium level using FDSS kinetic plate reader system.
# HTR2A-CHO cells were dispensed at 2000 cells/3uL/well in 1536-well black-clear bottom plates using a Multidrop Dispenser. After the assay plates were incubated at a 37 C/5% CO2 incubator for 18 h, 3 uL of Dye Loading Buffer was transferred to the assay plate by a Flying Reagent Dispenser. The assay plates were incubated at 37 C for 1h. For agonist mode, 23 nL of compounds dissolved in DMSO, positive controls or DMSO only was transferred to the assay plate by a pin tool. The fluorescence intensity in the plates was measured using FDSS 7000EX kinetic plate reader for 2 min at 1 sec intervals.
# On the % scale 0 is the no-effect control and ±100 the full control effect.
# 5-hydroxytryptamine receptor 2A (Homo sapiens), sequence (P28223 whole entry, looked up): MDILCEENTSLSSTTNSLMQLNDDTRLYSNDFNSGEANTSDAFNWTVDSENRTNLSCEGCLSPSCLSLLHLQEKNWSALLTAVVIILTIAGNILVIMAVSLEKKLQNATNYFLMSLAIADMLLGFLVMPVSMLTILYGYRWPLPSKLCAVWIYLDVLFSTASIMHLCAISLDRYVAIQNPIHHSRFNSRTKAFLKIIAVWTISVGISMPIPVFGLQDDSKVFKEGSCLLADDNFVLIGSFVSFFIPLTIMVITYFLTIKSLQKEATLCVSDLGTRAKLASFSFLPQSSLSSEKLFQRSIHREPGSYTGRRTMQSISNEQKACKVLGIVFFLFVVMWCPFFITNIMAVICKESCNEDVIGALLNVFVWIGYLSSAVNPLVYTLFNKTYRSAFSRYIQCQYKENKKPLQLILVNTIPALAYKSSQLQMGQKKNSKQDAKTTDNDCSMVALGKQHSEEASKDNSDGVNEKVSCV
SMILES,activation,Potency
CC12CCC(C(=O)C1=O)C2(C)C (stereo not given),1.25%,
CCCCCCCCS,0.154%,
Cc1ccc(C)o1,-0.867%,
CC/C=C\CC1=C(C)CCC1=O,-1.79%,
CCOc1ccc(Cc2nccc3cc(OCC)c(OCC)cc23)cc1OCC,-4.72% [at 35.6 µM],
CC/C=C\CCO,-0.468%,
CC(=O)/C=C/C1C(C)=CCCC1(C)C (stereo not given),5.16%,
O=C(Nc1ccc([N+](=O)[O-])cc1Cl)c1cc(Cl)ccc1O,,inactive
CCCOC(C)=O,-3.86%,
c1ccsc1,-5.23%,
O=[N+]([O-])c1ccc(Oc2ccc([N+](=O)[O-])cc2)cc1,-2.8%,
CN(C)c1ccc(/C=C/c2ccc([N+](=O)[O-])cc2)cc1,13.3% [at 7.02 µM],
CCC(=O)OCc1ccccc1,-0.683%,
CC(C)(C)S,-0.772%,
c1ccc(CCc2ccccc2)cc1,1.39%,
CS(C)(=O)=O,0.63%,
O=C1Cc2cc(Cl)ccc2N1,-1.48% [at 35.6 µM],
O=C(O)CN(CCCN(CC(=O)O)CC(=O)O)CC(=O)O,8.84% [at 15.9 µM],
CCCCCCCCCCC,-1.48%,
CCCCc1ccc(Cl)cc1,-1.99%,

SMILES,activation,Potency
CC(C)COC(=O)c1ccccc1O,-2.26%,
NC(=O)c1ccc([N+](=O)[O-])cc1,6.53%,
CO[Si](CCCOCC1CO1)(OC)OC (stereo not given),,inactive
O=C1OC(=O)c2ccc3c4c(ccc1c24)C(=O)OC3=O,-0.257%,
COc1cc2c(Nc3ccc(Br)cc3F)ncnc2cc1OCC1CCN(C)CC1,-1.65% [at 35.6 µM],
C[C@@H]1CCC[C@H](C)N1CCCC(O)(c1ccccc1)c1ccccn1 (stereo not given in full),5.05% [at 35.6 µM],
COC(=O)c1cc(S(N)(=O)=O)ccc1OC,-1.8% [at 35.6 µM],
CCc1c(Br)c(Br)c(Br)c(Br)c1Br,7.45%,
O=C1OC(CN2CCOCC2)CN1/N=C/c1ccc([N+](=O)[O-])o1 (stereo not given),-1.23% [at 35.6 µM],
Cc1ncc(CSSCc2cnc(C)c(O)c2CO)c(CO)c1O,-0.314% [at 35.6 µM],
CCCCCC/C(C=O)=C\c1ccccc1,,inactive
CCCCC(CC)COC(C)=O (stereo not given),,inactive
CCC(C)CO (stereo not given),,inactive
Cc1oc(C)c(C(=O)Nc2ccccc2)c1C,-1.89%,
CCOC(C)(C)C,-1.4%,
C[n+]1ccn(CCO)c1,,inactive
C=CCOCC(CO)(COCC=C)COCC=C,4.5% [at 35.6 µM],
C[Si](C)O[Si](C)(C)O[Si](C)(C)O[Si](C)C,0.395%,
O=C1CCCc2ccccc21,1.15%,
CC(S)C(=O)NCC(=O)O (stereo not given),0.654% [at 35.6 µM],
